Tests used:
Test in all cases: log2 ratio of Biotin-Ahx-Ub-VS probe labelling (fragment/DMSO); higher = less target engagement (more negative = stronger competition), active = hit call of the paper (q ≤ 0.05, log2 ratio ≤ -1)
Conditions in all cases: compound concentration: 200 uM; treatment time: 3 h
USP19 = molecular target: T1, USP19 (UniProt O94966)
T1 sequence (whole entry): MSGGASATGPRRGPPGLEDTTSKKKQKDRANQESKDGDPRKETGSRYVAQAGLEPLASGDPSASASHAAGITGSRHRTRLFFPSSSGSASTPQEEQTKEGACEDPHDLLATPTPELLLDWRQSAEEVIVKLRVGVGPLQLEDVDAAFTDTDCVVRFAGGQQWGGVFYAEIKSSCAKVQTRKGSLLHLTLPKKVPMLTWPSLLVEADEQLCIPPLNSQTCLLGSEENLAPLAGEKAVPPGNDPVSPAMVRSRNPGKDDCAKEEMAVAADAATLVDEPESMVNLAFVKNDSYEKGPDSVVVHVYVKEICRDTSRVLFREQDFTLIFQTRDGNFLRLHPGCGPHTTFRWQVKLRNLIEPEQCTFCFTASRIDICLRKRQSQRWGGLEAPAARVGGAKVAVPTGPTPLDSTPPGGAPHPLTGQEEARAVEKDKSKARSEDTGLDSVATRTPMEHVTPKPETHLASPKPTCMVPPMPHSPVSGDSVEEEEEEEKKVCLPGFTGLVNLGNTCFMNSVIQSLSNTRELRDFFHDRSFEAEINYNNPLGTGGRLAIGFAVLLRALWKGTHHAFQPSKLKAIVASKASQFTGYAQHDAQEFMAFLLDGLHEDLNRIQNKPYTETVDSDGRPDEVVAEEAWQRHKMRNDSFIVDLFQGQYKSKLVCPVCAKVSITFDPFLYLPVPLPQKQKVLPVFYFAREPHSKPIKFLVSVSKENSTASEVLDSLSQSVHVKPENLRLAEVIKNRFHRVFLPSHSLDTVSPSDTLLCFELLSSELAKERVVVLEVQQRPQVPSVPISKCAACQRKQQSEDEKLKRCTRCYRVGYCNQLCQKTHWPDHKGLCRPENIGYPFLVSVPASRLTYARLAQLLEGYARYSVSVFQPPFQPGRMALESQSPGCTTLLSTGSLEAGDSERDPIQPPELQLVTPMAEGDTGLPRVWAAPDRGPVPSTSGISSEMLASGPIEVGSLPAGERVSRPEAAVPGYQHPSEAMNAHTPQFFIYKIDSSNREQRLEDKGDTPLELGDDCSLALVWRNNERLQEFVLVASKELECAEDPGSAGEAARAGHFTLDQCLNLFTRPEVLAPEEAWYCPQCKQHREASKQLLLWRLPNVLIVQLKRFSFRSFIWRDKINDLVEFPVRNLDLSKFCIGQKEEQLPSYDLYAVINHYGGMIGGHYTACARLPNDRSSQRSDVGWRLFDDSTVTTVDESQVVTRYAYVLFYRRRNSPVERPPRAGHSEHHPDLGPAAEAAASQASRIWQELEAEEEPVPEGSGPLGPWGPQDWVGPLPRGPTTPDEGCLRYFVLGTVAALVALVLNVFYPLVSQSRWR
How it was run: (§1)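 The table lists average log2 ratios of fragment over vehicle, from an unpaired t-test on global-median-normalised Spectronaut label-free quantities. Proteins with ≥2 unique peptides were used. Samples were HEK293T lysate (495 µg) treated in triplicate with fragment at 200 µM or vehicle for 3 h, then with Biotin-Ahx-Ub-VS (0.5 µM final) for 1 h, with labelled DUBs NeutrAvidin-enriched and run by diaPASEF LC-MS/MS.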

USP22 = molecular target: T2, USP22 (UniProt Q9UPT9)
T2 sequence (whole entry): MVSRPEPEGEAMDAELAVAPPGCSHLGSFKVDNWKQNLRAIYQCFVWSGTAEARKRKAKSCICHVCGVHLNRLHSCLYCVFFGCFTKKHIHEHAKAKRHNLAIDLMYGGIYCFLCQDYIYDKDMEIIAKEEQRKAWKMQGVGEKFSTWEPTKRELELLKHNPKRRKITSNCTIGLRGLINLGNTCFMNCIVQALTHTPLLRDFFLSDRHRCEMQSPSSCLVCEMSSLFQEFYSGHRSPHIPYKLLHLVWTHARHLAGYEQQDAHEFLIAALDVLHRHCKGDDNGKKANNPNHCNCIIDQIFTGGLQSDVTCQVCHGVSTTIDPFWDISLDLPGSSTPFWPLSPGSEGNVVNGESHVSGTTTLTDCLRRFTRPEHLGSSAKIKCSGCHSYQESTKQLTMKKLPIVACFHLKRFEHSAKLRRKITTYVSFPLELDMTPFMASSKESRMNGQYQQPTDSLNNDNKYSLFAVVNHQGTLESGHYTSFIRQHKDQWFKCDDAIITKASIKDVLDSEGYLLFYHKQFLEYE
How it was run: as §1

USP24 = USP24 (UniProt Q9UPU5)
USP24, sequence (Q9UPU5 whole entry): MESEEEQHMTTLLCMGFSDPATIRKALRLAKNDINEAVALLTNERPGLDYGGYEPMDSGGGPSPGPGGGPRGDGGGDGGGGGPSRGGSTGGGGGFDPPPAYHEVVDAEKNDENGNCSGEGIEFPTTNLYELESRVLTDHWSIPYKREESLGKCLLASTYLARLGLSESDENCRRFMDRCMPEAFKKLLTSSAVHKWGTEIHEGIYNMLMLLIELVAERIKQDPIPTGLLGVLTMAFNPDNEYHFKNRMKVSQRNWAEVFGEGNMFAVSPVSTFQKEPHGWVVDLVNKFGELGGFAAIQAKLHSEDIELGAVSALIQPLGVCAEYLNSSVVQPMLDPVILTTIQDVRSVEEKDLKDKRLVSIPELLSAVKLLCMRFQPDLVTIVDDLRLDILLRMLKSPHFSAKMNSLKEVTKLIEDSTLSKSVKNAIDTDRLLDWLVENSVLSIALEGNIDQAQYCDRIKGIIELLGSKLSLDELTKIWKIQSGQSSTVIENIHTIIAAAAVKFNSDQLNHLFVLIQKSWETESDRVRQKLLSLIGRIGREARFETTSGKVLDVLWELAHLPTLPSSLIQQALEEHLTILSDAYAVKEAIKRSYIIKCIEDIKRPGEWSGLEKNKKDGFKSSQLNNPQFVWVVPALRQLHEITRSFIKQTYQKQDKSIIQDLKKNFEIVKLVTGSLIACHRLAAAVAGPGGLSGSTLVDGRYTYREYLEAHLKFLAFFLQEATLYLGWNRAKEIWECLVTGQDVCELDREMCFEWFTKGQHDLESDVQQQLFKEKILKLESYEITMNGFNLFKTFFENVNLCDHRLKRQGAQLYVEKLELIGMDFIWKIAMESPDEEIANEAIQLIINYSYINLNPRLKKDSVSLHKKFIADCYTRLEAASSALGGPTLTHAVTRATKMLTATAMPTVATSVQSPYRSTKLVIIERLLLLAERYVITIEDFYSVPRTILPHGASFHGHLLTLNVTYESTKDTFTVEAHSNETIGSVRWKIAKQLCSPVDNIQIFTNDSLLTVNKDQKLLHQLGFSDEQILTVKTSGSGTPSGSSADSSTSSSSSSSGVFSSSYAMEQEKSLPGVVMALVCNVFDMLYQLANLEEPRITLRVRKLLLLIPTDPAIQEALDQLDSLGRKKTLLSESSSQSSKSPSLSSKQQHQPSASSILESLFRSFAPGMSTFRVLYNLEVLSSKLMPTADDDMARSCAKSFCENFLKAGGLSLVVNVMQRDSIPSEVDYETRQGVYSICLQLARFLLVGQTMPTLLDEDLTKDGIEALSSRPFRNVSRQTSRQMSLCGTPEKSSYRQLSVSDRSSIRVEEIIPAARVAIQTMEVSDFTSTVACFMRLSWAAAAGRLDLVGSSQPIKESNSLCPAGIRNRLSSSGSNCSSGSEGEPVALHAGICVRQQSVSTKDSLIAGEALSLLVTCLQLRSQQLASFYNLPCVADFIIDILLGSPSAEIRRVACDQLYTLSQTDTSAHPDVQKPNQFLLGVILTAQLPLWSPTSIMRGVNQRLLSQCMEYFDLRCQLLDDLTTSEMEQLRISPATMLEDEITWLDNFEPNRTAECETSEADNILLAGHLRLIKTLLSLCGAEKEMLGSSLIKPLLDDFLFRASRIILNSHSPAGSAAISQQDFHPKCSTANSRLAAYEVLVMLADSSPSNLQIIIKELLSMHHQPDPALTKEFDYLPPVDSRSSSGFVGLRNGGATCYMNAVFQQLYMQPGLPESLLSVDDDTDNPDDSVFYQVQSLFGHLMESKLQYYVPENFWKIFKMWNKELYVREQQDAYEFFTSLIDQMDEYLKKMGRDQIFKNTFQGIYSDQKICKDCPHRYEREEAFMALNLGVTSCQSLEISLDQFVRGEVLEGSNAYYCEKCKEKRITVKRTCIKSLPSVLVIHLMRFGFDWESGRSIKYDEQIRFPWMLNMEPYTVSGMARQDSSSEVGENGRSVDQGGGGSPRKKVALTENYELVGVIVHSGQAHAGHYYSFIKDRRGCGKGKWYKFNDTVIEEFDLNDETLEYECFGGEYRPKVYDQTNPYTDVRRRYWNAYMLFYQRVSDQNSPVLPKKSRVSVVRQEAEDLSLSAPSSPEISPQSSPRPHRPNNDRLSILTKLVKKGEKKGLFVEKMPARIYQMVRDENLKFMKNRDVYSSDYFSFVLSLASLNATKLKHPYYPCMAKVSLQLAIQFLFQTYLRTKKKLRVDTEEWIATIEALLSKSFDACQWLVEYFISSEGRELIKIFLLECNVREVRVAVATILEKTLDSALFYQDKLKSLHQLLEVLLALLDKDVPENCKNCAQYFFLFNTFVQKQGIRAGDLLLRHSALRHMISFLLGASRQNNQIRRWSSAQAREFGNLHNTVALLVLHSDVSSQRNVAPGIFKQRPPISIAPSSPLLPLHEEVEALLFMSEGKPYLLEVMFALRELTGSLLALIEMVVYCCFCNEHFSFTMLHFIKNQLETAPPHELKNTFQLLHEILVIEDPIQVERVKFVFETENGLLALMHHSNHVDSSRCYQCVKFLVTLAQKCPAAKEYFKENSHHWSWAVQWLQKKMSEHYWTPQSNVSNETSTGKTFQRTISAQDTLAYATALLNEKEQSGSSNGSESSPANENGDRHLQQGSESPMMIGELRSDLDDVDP
How it was run: as §1

USP25 = molecular target: T3, USP25 (UniProt Q9UHP3)
T3 sequence (whole entry): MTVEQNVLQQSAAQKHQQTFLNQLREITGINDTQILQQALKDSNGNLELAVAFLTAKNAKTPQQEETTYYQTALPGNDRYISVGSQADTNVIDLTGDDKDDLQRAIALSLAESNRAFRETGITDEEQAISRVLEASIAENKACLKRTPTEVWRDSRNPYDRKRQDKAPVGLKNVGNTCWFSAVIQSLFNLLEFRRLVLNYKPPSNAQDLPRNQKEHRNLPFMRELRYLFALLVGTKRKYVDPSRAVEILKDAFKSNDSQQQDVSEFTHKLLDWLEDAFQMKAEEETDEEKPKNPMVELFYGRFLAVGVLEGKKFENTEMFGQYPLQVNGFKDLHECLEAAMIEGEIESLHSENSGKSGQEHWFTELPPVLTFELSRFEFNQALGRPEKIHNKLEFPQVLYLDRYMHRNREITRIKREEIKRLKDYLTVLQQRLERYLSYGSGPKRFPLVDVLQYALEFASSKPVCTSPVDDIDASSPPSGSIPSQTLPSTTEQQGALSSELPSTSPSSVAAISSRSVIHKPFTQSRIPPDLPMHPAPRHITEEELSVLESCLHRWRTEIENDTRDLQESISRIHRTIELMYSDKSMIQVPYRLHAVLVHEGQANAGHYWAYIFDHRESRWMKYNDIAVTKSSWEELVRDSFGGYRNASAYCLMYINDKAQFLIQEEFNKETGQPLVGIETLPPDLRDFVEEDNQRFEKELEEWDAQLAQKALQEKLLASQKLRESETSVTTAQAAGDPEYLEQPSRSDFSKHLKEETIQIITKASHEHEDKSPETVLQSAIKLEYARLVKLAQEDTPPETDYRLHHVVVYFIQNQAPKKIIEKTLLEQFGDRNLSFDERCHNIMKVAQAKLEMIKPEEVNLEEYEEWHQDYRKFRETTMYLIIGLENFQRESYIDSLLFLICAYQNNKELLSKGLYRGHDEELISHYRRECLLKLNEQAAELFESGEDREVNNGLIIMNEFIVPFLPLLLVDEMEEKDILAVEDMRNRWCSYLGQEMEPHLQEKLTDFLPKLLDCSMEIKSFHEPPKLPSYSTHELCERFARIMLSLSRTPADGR
How it was run: as §1

USP28 = molecular target: T4, USP28 (UniProt Q96RU2)
T4 sequence (whole entry): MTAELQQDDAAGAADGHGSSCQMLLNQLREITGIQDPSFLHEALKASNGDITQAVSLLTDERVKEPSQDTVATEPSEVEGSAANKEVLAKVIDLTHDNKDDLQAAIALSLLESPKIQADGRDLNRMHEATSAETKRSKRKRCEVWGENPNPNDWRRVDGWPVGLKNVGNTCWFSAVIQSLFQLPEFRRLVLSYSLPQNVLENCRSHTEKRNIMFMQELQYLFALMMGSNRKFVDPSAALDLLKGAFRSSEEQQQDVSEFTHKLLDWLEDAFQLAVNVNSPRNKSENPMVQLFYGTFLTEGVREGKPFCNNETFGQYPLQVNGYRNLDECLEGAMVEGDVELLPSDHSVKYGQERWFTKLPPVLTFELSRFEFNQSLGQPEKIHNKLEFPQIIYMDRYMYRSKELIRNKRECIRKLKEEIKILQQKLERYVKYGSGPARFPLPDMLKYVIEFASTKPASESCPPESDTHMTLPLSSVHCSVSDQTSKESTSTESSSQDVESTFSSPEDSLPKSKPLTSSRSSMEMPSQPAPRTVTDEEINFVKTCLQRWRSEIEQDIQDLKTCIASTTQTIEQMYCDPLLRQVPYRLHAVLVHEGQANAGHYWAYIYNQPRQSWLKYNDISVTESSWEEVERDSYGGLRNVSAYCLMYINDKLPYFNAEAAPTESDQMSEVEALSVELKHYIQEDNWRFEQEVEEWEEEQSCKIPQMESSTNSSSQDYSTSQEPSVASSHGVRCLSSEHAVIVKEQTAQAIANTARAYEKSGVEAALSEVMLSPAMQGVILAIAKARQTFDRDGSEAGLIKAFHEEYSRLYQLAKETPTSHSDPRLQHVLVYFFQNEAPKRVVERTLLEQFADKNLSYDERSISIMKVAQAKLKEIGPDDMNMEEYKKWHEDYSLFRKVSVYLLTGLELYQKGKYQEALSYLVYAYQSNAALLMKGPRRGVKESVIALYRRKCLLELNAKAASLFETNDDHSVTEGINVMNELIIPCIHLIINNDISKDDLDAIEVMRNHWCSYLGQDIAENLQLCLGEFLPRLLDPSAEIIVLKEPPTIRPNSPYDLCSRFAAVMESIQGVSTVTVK
How it was run: as §1

Measured: log2 ratio of Biotin-Ahx-Ub-VS probe labelling

O=C(CCl)NCC(=O)N1CCCC1
inactive: USP19 0.114 | USP22 -0.00438 | USP24 -0.074 | USP25 0.037 | USP28 -0.302
